In the library only some 12% were active in any assay of this set; here they are far more common.
Sm TGR inh: qHTS Assay for the Inhibitors of Schistosoma Mansoni Peroxiredoxins; purified TGR, DTNB reduction, TNB absorbance 405 nm; hit rate 3% among 360,000; Potency, µM (series often up to 114 µM), most hits filed as inhibitors; note: nearly all actives have a fitted effect of over 60% in size
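TGR 20 nM + NADPH 100 uM (dispensed conc.), cpd preinc 15 min RT; start with NADPH (500 uM addition) then DTNB (15 mM addition). Kinetic TNB absorbance, 405 nm filter. Four-parameter Hill fit across titration.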
Pf growth 96h: Primary qHTS for delayed death inhibitors of the malarial parasite plastid, 96 hour incubation. hit rate 6.9% among 320,000. Potency, µM (top dose mostly 28.7 µM), usual class: inhibitors. P. falciparum luciferase reporter growth, 96 h. AID 504834, 2011
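Readout is luminescence from an integrated firefly luciferase in P. falciparum. Red cells, 2% hematocrit and 0.05% parasitemia final, were cultured with compound through two parasite generations (96 hours) at 37 C, 5% CO2.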
AmpC inh detg: qHTS Inhibitors of AmpC Beta-Lactamase (assay with detergent). P00811. AmpC hydrolysis of nitrocefin, absorbance 480 nm, 0.01% Triton. Potency, µM (top dose mostly 114 µM), hits mostly inhibitors. hit rate 0.041% among 370,000. AID 485294, 2010; note: nearly all actives have a fitted effect of over 25% in size
Target sequence (P00811 whole entry, looked up): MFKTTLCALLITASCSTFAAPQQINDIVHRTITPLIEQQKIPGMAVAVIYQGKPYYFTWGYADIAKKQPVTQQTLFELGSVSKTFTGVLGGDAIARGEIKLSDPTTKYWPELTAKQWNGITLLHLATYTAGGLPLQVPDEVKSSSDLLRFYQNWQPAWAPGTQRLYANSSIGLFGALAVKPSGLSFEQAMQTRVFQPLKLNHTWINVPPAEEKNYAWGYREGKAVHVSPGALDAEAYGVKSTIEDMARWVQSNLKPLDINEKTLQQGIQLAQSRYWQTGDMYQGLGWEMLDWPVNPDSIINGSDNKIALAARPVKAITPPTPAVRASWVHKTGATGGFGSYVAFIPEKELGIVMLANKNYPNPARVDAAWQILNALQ
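AmpC (5.3 nM in the dispensed reagent) in 20 mM phosphate pH 7.0 with 0.01% (detergent screen) or 0.0001% Triton X-100 was preincubated with compounds for 15 min at room temperature. Nitrocefin was then added from an 800 uM solution, and hydrolysis was followed at 480 nm.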
SARS PLpro yeast: qHTS of Yeast-based Assay for SARS-CoV PLP. S. cerevisiae expressing SARS-CoV PLpro, growth rescue. Potency, µM (series often up to 32.9 µM), hits mostly activators. hit rate 0.19% among 330,000; calls by dose curve; note: nearly all actives have a fitted effect of over 55% in size
AmpC no deterg: qHTS Inhibitors of AmpC Beta-Lactamase (assay without detergent); P00811; AmpC nitrocefin hydrolysis, absorbance 480 nm, 0.0001% Triton; Potency, µM (top dose mostly 57.1 µM), hits mostly inhibitors; hit rate 0.52% among 330,000; AID 485341, 2010; note: nearly all actives have a fitted effect of over 20% in size
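20 mM phosphate pH 7.0 + 0.01% (detergent screen) or 0.0001% Triton X-100; 5.3 nM AmpC reagent; cpd preinc 15 min RT; nitrocefin (800 uM stock) to start; A480 q20 s × 4 min; Activity was normalised to no-enzyme and no-compound control wells.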
Pf growth 48h: Primary qHTS for delayed death inhibitors of the malarial parasite plastid, 48 hour incubation; hit rate 5.9% among 310,000; P. falciparum luciferase growth in erythrocytes, 48 h; Potency, µM (titrated, usually from 28.7 µM), hits mostly inhibitors
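Luminescence readout; reporter = integrated firefly luciferase in P. falciparum. RBC culture at 2% hematocrit, 0.1% parasitemia final, 37 C/5% CO2; decreased signal taken as growth inhibition.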
A number is an active result. Unless noted, calls come from the whole dose curve; as a rule, active = well fitted curve in the direction sought with a large enough effect; inconclusive = small, poorly fitted or top-dose-only effect, or another doubt; inactive = no such curve, though single readings can be large; an effect the other way counts as inactive or inconclusive.

How did COc1cc(C(CC(=O)Nc2cc(C)ccc2C)N2Cc3ccccc3C2=O)cc(OC)c1OC (stereo not drawn) do in these assays?
Sm TGR inh: inactive; AmpC inh detg: inactive

How did Cc1ccccc1C(=O)Nc1ccnn1C1CCN(CC2CC=CCC2)CC1 (stereo not drawn) do in these assays?
Sm TGR inh: inactive; Pf growth 96h: 15µM; AmpC inh detg: inactive; SARS PLpro yeast: inactive; AmpC no deterg: inactive; Pf growth 48h: inactive

Results for CC(C)CCn1nnnc1CN1CCN(C(c2ccccc2)c2ccccc2)CC1 ?
Sm TGR inh: inactive; Pf growth 96h: inactive; AmpC inh detg: inactive; SARS PLpro yeast: inactive; AmpC no deterg: inactive; Pf growth 48h: 6.6µM

Results for Cc1ccc(NC(=O)CN(C)C(=O)COc2c(Cl)cc(Cl)c3ccc(C)nc23)cc1 ?
Sm TGR inh: inactive; Pf growth 96h: 1.7µM; AmpC inh detg: inactive; SARS PLpro yeast: inactive; AmpC no deterg: inactive; Pf growth 48h: 4.1µM

How did CCOC(=O)C1CCCN(C(=O)c2ccccc2NC(=O)C2=C(C)OCCS2)C1 (stereo not drawn) do in these assays?
Sm TGR inh: inactive; Pf growth 96h: 4.1µM; AmpC inh detg: inactive; SARS PLpro yeast: inactive; AmpC no deterg: inactive; Pf growth 48h: inconclusive

Results for CCOc1ccc(-c2nn(-c3ccccc3)cc2C2NC(=O)NC(C)=C2C(=O)OC(C)C)cc1C (stereo not drawn) ?
Sm TGR inh: inactive; AmpC inh detg: inactive

How did COc1ccccc1CN1CCNC(=O)C1CC(=O)O (stereo not drawn) do in these assays?
Sm TGR inh: 79µM; Pf growth 96h: inactive; AmpC inh detg: inactive; SARS PLpro yeast: inactive; AmpC no deterg: inactive; Pf growth 48h: inactive

What do the screens show for `CN(C)S(=O)(=O)c1ccc(NC(=O)N2CCN(c3ccccc3Cl)CC2)cc1`?
Sm TGR inh: inactive; Pf growth 96h: inconclusive; AmpC inh detg: inactive; SARS PLpro yeast: inactive; AmpC no deterg: inconclusive; Pf growth 48h: 13µM

What do the screens show for `CCOc1ccccc1NC(=O)CC1(CC(=O)N2CCOCC2)CCCC1`?
Sm TGR inh: 40µM; Pf growth 96h: inconclusive; AmpC inh detg: inactive; SARS PLpro yeast: inactive; AmpC no deterg: inactive; Pf growth 48h: inconclusive

Results for CN(C(=O)c1cccs1)C1(C)CCS(=O)(=O)C1 (stereo not drawn) ?
Sm TGR inh: inactive; Pf growth 96h: 10µM; AmpC inh detg: inactive; SARS PLpro yeast: inactive; AmpC no deterg: inactive; Pf growth 48h: inactive

What do the screens show for `CC(C(=O)Nc1ccc(S(=O)(=O)N2CCCC2)cc1)N1CCc2ccccc2C1` (stereo not drawn)?
Sm TGR inh: inactive; Pf growth 96h: inconclusive; AmpC inh detg: inactive; SARS PLpro yeast: inactive; AmpC no deterg: inactive; Pf growth 48h: 12µM

What do the screens show for `CCOC(=O)N1CCN(C(=O)CN2C(=O)NC(C)(c3ccc4ccccc4c3)C2=O)CC1` (stereo not drawn)?
Sm TGR inh: inactive; Pf growth 96h: inconclusive; AmpC inh detg: inconclusive; SARS PLpro yeast: inactive; AmpC no deterg: inactive; Pf growth 48h: 11.7µM

Results for COC(=O)CCSCC(=O)N1N=C(c2ccc(OC)cc2)CC1c1cccc(OC)c1OC (stereo not drawn) ?
Sm TGR inh: inactive; Pf growth 96h: inactive; AmpC inh detg: inactive; SARS PLpro yeast: inactive; AmpC no deterg: inactive; Pf growth 48h: inactive

Results for COc1ccc(Cl)cc1S(=O)(=O)Nc1ccncc1 ?
Sm TGR inh: inactive; Pf growth 96h: inactive; AmpC inh detg: inactive; SARS PLpro yeast: inactive; AmpC no deterg: inactive; Pf growth 48h: inactive

Results for CCN(CC)CCNC(=O)c1ccc(Cl)c(S(=O)(=O)Nc2ccc(Cl)cc2)c1 ?
Sm TGR inh: inactive; Pf growth 96h: inconclusive; AmpC inh detg: inactive; SARS PLpro yeast: inactive; AmpC no deterg: inactive

Results for C=CC[n+]1c(-c2ccc(OC)c(OC)c2)csc1NNC(=O)Nc1ccccc1 ?
Sm TGR inh: inactive; Pf growth 96h: 9.28µM; AmpC inh detg: inactive; SARS PLpro yeast: inactive; AmpC no deterg: inactive; Pf growth 48h: 7.38µM

Results for CCOc1ccc(S(=O)(=O)Nc2cccc(-c3ccc(OCC)nn3)c2)cc1 ?
Sm TGR inh: inactive; AmpC inh detg: inactive

Compound activity: PubChem, National Center for Advancing Translational Sciences (NCATS)
